The values below come from PubChem BioAssay (NCATS).

Each structure is given as a SMILES string. Inconclusive results are not listed. A call without a number means that no potency is given here. Calls of active or inactive are those of the source. The call rests on the fitted dose curve.
Potency means the concentration at half of the fitted maximal effect.

The nature of the assay: Primary qHTS for inhibitors of MERS-S pseudo-typed particle cell entry (AID 1479149). Further: nearly all actives have a fitted effect of over 60% in size. As to conditions: MERS-S pseudotyped particle entry, luciferase; series mostly up to 57.1 µM. (Quantitative high-throughput screening tests each substance at several concentrations.)
For `COc1cc2c(c(OC)c1OC)-c1ccc(OC)c(=O)cc1[C@@H](NC(C)=O)CC2`, the Potency result was “inactive”. With `CN1CCN(C(=O)O[C@H]2c3nccnc3C(=O)N2c2ccc(Cl)cn2)CC1`, the Potency entry is “inactive”. In the case of `CCCC1CCCCN1` (stereo unspecified), the Potency entry is “inactive”. On to `O=C1C(=O)c2ccccc2C(O)=C1C1CCC(c2ccc(Cl)cc2)CC1` (stereo unspecified), for which the Potency is 22.4 µM (active). On to `CC(C)(C)NCC(O)c1cc(Cl)c(N)c(Cl)c1` (stereo unspecified), for which the Potency result was “inactive”. Take `CC(C)(C)CC(C)(C)c1ccc(O)cc1`: the Potency result was “inactive”.

For the molecule `CC(C)Nc1cccnc1N1CCN(C(=O)c2cc3cc(NS(C)(=O)=O)ccc3[nH]2)CC1`, the Potency result was “inactive”.

As for `Cc1nc(-c2ccc(OCC(C)C)c(C#N)c2)sc1C(=O)O`, the Potency result is “inactive”.

On to `CC(=O)Nc1cc([As](=O)(O)O)ccc1O`, for which the Potency result was “inactive”. The entry for `CC(C)NCC(O)c1ccccc1Cl` (stereo unspecified) is “inactive”.

With `C=C1CC[C@@]2(O)[C@H]3Cc4ccc(O)c5c4[C@@]2(CCN3CC2CC2)[C@H]1O5`, the Potency entry was “inactive”. The entry for `c1ccc2c(c1)Nc1ccccc1S2` is “inactive”; for `C[C@]12CC[C@H]3[C@@H](CCC4=CC(=O)CC[C@@H]43)[C@@H]1CC[C@@H]2OC(=O)CCc1ccccc1` it is “inactive”. Regarding `O=C1CC[C@@]2(O)[C@H]3Cc4ccc(O)c5c4[C@@]2(CCN3CC2CC2)[C@H]1O5`, the Potency result was “inactive”. Consider `CCCSc1ccc2nc(NC(=O)OC)[nH]c2c1`, for which the Potency entry was “inactive”. For the molecule `CCC(C(N)=O)N1CCCC1=O` (stereo unspecified), the Potency entry is “inactive”.
